Unmarked numbers belong to inactive results. The rule behind the calls is not given here.
Test system: Botulinum neurotoxin type F light chain protease (Clostridium botulinum)
Test: Botulinum neurotoxin type F light chain protease inhibition, multiplex microsphere flow cytometry, validation set (AID 588459)
Conditions: multiplex microsphere protease substrate cleavage assay, at 10 µM, active compounds read high

Compound | inhibition
O=C(NCCc1cccc(F)c1)[C@@H]1CSC2c3ccccc3C(=O)N21 (stereo partly drawn) | 0.2%
Nc1c(C(=O)c2ccccc2)oc2ccccc12 | 1.8%
CCCCOn1c(C)c(C(C)=O)c2c3no[n+]([O-])c3ccc21 | 1.9%
CC12CCC(C(=O)N(CCC#N)CCC#N)(CC1=O)C2(C)C (stereo not drawn) | 2.1%
CN(C(=O)C(Cl)Cl)c1ccc(OC(=O)c2ccco2)cc1 | 1.7%
COC(=O)c1[nH]c2ccc(F)cc2c1NC(=O)C1=COCCO1 | 0%
Cc1ccc(-c2nnc(-c3ccc4c(c3)OCO4)o2)cc1 | -1%
CC1(C)NC(C(=O)O)Cc2c1[nH]c1ccccc21 (stereo not drawn) | -1.6%
Cc1ccc(CSCC(=O)N2CCCC2)cc1 | 2.8%
C[N+]12CCCCC1C(COC(=O)c1ccc3c(c1)OCO3)CCC2 (stereo not drawn) | 2.1%
CN(C)[C@@H]1C(=O)C(C(=O)NCN2CCCC2)=C(O)[C@@]2(O)C(=O)C3=C(O)c4c(O)cccc4[C@@](C)(O)C3CC12 (stereo partly drawn) | -4.8%
COc1ccc(CCNC(=O)c2ccc(Cl)cc2)cc1OC | 0.6%
NC(=O)c1ncn([C@@H]2O[C@H](CO)[C@@H](O)[C@H]2O)c1O | -1.3%
COc1ccc(C(=O)[C@H]2[C@H]3C(=O)N(c4ccccc4)C(=O)[C@H]3C3C=CC=NN32)cc1 (stereo partly drawn) | 1.9%
O=C(O)/C=C/c1cnc[nH]1 | 1.9%
COc1cc(CC(=O)NCCc2ccc(S(N)(=O)=O)cc2)cc(OC)c1OC | 4.1%
COc1ccc(CC(=O)N2CC3(C)CC2CC(C)(C)C3)cc1OC (stereo not drawn) | -2.6%
CC12CCCCN1CCCc1c2[nH]c2ccccc12 (stereo not drawn) | -1.1%
COc1ccc2cc(-c3nc4ccccc4n3C)c(=O)oc2c1 | 2%
c1ccc(CNc2ncnc3nc[nH]c23)cc1 | -7.5%
CCCC(=O)O[C@]1(C(=O)COC(C)=O)CC[C@H]2[C@@H]3C[C@H](F)C4=CC(=O)C=C[C@]4(C)[C@@]3(F)[C@@H](O)C[C@@]21C | -1.4%
Cc1ccc2nc(C)c3c(c2c1)OC(C(C)(Cl)Br)C3 (stereo not drawn) | -0.4%
CC1(C)C2CCC1(C)C(OCC[N+](C)(C)CC(=O)OC1CCCCC1)C2 (stereo not drawn) | -1.7%

Molecular target: Botulinum neurotoxin type A (Clostridium botulinum) (UniProt P0DPI0)
Test: BoNT/A light chain protease inhibitors, biochemical, multiplex microsphere flow cytometry, validation set (AID 588460)
Conditions: at 10 µM, active compounds read high

Chain of Botulinum neurotoxin type A (Clostridium botulinum) (P0DPI0 whole entry, looked up): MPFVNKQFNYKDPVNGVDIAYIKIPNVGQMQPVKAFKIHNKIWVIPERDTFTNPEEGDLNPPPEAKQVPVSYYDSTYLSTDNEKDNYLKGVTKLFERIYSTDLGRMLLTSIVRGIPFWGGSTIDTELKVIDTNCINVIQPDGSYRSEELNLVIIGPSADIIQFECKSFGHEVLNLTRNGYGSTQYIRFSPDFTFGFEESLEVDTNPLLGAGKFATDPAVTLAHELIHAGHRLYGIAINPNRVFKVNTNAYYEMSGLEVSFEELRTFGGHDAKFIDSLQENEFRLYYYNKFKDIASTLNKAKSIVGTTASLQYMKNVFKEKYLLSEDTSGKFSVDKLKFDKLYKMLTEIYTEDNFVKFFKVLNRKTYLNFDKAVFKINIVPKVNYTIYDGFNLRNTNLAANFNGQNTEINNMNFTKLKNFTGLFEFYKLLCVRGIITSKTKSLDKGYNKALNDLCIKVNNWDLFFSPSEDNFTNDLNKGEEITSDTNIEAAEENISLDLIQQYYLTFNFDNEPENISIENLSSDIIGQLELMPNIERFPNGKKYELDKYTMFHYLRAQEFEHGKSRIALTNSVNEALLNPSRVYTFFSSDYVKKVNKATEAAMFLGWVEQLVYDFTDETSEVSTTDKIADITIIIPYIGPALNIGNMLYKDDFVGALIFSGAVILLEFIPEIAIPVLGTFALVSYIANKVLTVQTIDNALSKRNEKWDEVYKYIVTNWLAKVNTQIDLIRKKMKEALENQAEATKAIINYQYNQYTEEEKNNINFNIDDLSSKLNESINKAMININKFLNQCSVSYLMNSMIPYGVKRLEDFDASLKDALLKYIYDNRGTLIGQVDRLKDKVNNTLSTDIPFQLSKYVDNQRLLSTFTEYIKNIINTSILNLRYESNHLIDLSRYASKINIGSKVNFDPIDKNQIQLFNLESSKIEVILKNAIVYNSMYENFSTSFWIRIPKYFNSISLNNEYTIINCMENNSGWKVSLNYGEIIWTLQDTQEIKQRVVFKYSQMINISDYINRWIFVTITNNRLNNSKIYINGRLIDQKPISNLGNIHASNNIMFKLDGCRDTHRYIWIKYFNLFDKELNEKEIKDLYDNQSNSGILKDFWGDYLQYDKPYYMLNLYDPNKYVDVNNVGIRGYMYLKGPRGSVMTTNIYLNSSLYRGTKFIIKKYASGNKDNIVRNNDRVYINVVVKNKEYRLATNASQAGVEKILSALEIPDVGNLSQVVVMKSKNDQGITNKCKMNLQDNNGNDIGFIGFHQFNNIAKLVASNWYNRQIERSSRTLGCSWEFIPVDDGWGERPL

Compound | inhibition
O=C1CCCC(=O)C1=Cc1c[nH]c2ccccc12 | 0.4%
COc1ccc2[nH]c3c(c2c1)CCNC3C1CC=C(C)CC1 (stereo not drawn) | 0.2%
Cc1cc(=O)oc(C)c1C(=O)NCCC(C)C | -0.2%
O=C(O)COc1ccc2occ(C(=O)c3ccccc3)c2c1 | 0.2%
COc1ccc(/C=C(/C#N)c2cccnc2)cc1OC | 1%
C#C[C@]1(O)CC[C@H]2[C@@H]3CCc4cc(O)ccc4[C@H]3CC[C@@]21C | -2.8%
C#CCN(C)CCCOc1ccc(Cl)cc1Cl | -1.4%
CC(=O)N1N=C(c2cccs2)CC1c1ccc(C)o1 (stereo not drawn) | -0.8%
O=C(NC1CC1)C1CCN(C2CCN(C(=O)Cc3ccc(F)cc3)CC2)CC1 | -0.6%
CC(=O)OCC#CCSc1nc2ccccc2n1C | -0.6%
CC(C)CC(=O)Nc1ccc2oc(-c3ccncc3)nc2c1 | 0.3%
O=C(O)CCCN1C(=O)NC2NC(=O)NC21 (stereo not drawn) | -0.8%
O=C(Nc1nc2ccccc2s1)c1ccc(F)cc1 | -1.5%
CC(C)CC(NC(=O)c1cccc(Cl)c1)C(=O)O (stereo not drawn) | -2.6%
C[C@H]1C[C@@H]2[C@H]([C@@H](O)C[C@@]3(C)[C@H]2CC[C@]3(O)C(=O)CO)[C@@]2(C)C=CC(=O)C=C12 | 0.7%
NS(=O)(=O)c1cc(C2(O)NC(=O)c3ccccc32)ccc1Cl (stereo not drawn) | -1.6%
CC(C)COC(=O)C1C(=O)CC(C)(O)C(C(=O)OCC(C)C)C1c1cccnc1 (stereo not drawn) | 0.6%
O=C(NCCc1cccc(F)c1)[C@@H]1CSC2c3ccccc3C(=O)N21 (stereo partly drawn) | -0.3%
Nc1c(C(=O)c2ccccc2)oc2ccccc12 | 1%
CCCCOn1c(C)c(C(C)=O)c2c3no[n+]([O-])c3ccc21 | 0.2%

Compound | inhibition
CC12CCC(C(=O)N(CCC#N)CCC#N)(CC1=O)C2(C)C (stereo not drawn) | -1.2%
CN(C(=O)C(Cl)Cl)c1ccc(OC(=O)c2ccco2)cc1 | 0.7%
COC(=O)c1[nH]c2ccc(F)cc2c1NC(=O)C1=COCCO1 | 0.8%
Cc1ccc(-c2nnc(-c3ccc4c(c3)OCO4)o2)cc1 | -0.1%
CC1(C)NC(C(=O)O)Cc2c1[nH]c1ccccc21 (stereo not drawn) | 1%
Cc1ccc(CSCC(=O)N2CCCC2)cc1 | -0.3%
C[N+]12CCCCC1C(COC(=O)c1ccc3c(c1)OCO3)CCC2 (stereo not drawn) | 0.2%
CN(C)[C@@H]1C(=O)C(C(=O)NCN2CCCC2)=C(O)[C@@]2(O)C(=O)C3=C(O)c4c(O)cccc4[C@@](C)(O)C3CC12 (stereo partly drawn) | -5.7%
COc1ccc(CCNC(=O)c2ccc(Cl)cc2)cc1OC | -1.4%
NC(=O)c1ncn([C@@H]2O[C@H](CO)[C@@H](O)[C@H]2O)c1O | -1.9%
COc1ccc(C(=O)[C@H]2[C@H]3C(=O)N(c4ccccc4)C(=O)[C@H]3C3C=CC=NN32)cc1 (stereo partly drawn) | 4.7%
O=C(O)/C=C/c1cnc[nH]1 | -0.2%
COc1cc(CC(=O)NCCc2ccc(S(N)(=O)=O)cc2)cc(OC)c1OC | 1.6%
COc1ccc(CC(=O)N2CC3(C)CC2CC(C)(C)C3)cc1OC (stereo not drawn) | -1.4%
CC12CCCCN1CCCc1c2[nH]c2ccccc12 (stereo not drawn) | -0.2%
COc1ccc2cc(-c3nc4ccccc4n3C)c(=O)oc2c1 | 1.8%
c1ccc(CNc2ncnc3nc[nH]c23)cc1 | -1.3%
CCCC(=O)O[C@]1(C(=O)COC(C)=O)CC[C@H]2[C@@H]3C[C@H](F)C4=CC(=O)C=C[C@]4(C)[C@@]3(F)[C@@H](O)C[C@@]21C | 0.4%
Cc1ccc2nc(C)c3c(c2c1)OC(C(C)(Cl)Br)C3 (stereo not drawn) | -0.5%
CC1(C)C2CCC1(C)C(OCC[N+](C)(C)CC(=O)OC1CCCCC1)C2 (stereo not drawn) | -2.1%
